These results are taken from PubChem BioAssay (EPA / NIEHS).

Records with an inconclusive call do not appear. Calls of active or inactive are those of the source. The calls were made as follows: active = hit-call score of the fitted dose curve at least 0.9, where 1 is the maximum; inconclusive = response in the unintended direction; inactive = score below 0.9.

Test [1] addresses human Protein Tyrosine Phosphatase Non-receptor Type 1 (PTPN1), PTPN1 (gene 5770) (UniProt P18031). Description: NVS_ENZ_hPTPN1: NovaScreen (NVS) Enzymatic Assay for human Protein Tyrosine Phosphatase Non-receptor Type 1 (PTPN1) (AID 2283201). The method, boiled down:
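Chemicals were first tested in duplicate at 25 uM, and those passing threshold went on to singleton concentration series topping at 50 uM. Recombinant enzyme, specific substrate, product separated by mobility shift, fluorescence read at 1.33 h; activity loss relative to DMSO.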

For test [2], the target named is Tyrosine-protein phosphatase non-receptor type 11 (Homo sapiens) (UniProt Q06124). Description: NVS_ENZ_hPTPN11: NovaScreen (NVS) Enzymatic Assay for human Protein Tyrosine Phosphatase Non-receptor Type 11 (PTPN11) (AID 2283202). The method, boiled down:
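Compounds first tested in duplicate at 25 uM; those reaching ~30% inhibition rerun in singleton concentration-response, top 50 uM. Phosphatase activity measured after 0.5 h by fluorescence with mobility-shift separation, relative to DMSO.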

The target of test [3] is Tyrosine-protein phosphatase non-receptor type 12 (Homo sapiens) (UniProt Q05209). Description: NVS_ENZ_hPTPN12: NovaScreen (NVS) Enzymatic Assay for human Protein Tyrosine Phosphatase Non-receptor Type 12 (PTPN12) (AID 2283204). The method, boiled down:
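Single-concentration duplicates (25 uM) preceded singleton concentration-response up to 50 uM for chemicals passing threshold. Cell-free recombinant PTPN12 activity was read 1.33 h after dosing via fluorescence after mobility-shift separation; loss of signal versus DMSO.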

Test [4] concerns the target Tyrosine-protein phosphatase non-receptor type 13 (Homo sapiens) (UniProt Q12923). Description: NVS_ENZ_hPTPN13: NovaScreen (NVS) Enzymatic Assay for human Protein Tyrosine Phosphatase Non-receptor Type 13 (PTPN13) (AID 2283205). The method, boiled down:
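Screened first at a single 25 uM in duplicate; compounds passing the threshold (e.g. 30% inhibition) were rerun in concentration series, top 50 uM. Recombinant enzyme, fluorescent substrate, mobility-shift separation, 0.5 h read. Data fitted as inhibition relative to DMSO.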

For test [5], the target named is Tyrosine-protein phosphatase non-receptor type 14 (Homo sapiens) (UniProt Q15678). Description: NVS_ENZ_hPTPN14: NovaScreen (NVS) Enzymatic Assay for human Protein Tyrosine Phosphatase Non-receptor Type 14 (PTPN14) (AID 2283206). The method, boiled down: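 Fluorescent substrate turnover by recombinant human PTPN14 was measured 0.5 h after compound addition, with substrate and product separated by mobility shift. Single-point screening at 25 uM, then concentration-response up to 50 uM for chemicals meeting threshold (e.g., 30% inhibition).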

For test [6], the target named is human Protein Tyrosine Phosphatase Non-receptor Type 9 (PTPN9), PTPN9 (gene 5780) (UniProt P43378). Description: NVS_ENZ_hPTPN9: NovaScreen (NVS) Enzymatic Assay for human Protein Tyrosine Phosphatase Non-receptor Type 9 (PTPN9) (AID 2283209). The method, boiled down: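 Sf9-expressed enzyme in a cell-free assay, fluorescence read 1.33 h after dosing with mobility-shift separation of substrate and product. Tested at 25 uM in duplicate, then up to 50 uM; signal loss versus DMSO.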

Test [7] addresses human Protein Tyrosine Phosphatase Receptor Type M (PTPRM), PTPRM (gene 5797) (UniProt P28827). Description: NVS_ENZ_hPTPRM: NovaScreen (NVS) Enzymatic Assay for human Protein Tyrosine Phosphatase Receptor Type M (PTPRM) (AID 2283215). The method, boiled down:
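Read-out is fluorescence after electrophoretic separation of substrate and product, taken 1.33 h post-dosing with recombinant enzyme. Compounds screened at 25 uM in duplicate, then concentration series for actives; activity as signal loss relative to DMSO.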

Test [8] deals with human Sirtuin 2 (SIRT2), SIRT2 (gene 22933) (UniProt Q8IXJ6). Description: NVS_ENZ_hSIRT2: NovaScreen (NVS) Enzymatic Assay for human Sirtuin 2 (SIRT2) (AID 2283217). The method, boiled down:
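Single-point duplicate screen at 25 uM, then concentration-response (max 50 uM) for chemicals passing threshold. Enzyme activity of recombinant human SIRT2 measured after 1 hr by fluorescence with mobility-shift separation of product; DMSO baseline.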

Test [9] has as its target human Tropomyosin Receptor Kinase A (TRKA), NTRK1 (gene 4914) (UniProt P04629). Description: NVS_ENZ_hTrkA: NovaScreen (NVS) Enzymatic Assay for human Tropomyosin Receptor Kinase A (TRKA) (AID 2283224). The method, boiled down:
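Compounds were screened at 25 uM in duplicate, then concentration series to a 50 uM top for those meeting threshold (e.g. 30% inhibition). Enzyme was recombinant human TrkA, incubated 1 h. Product formation was quantified by fluorescence after mobility-shift separation.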

In test [10] the target is human Vascular Endothelial Growth Factor Receptor 1 (VEGFR1), FLT1 (gene 2321) (UniProt P17948). Description: NVS_ENZ_hVEGFR1: NovaScreen (NVS) Enzymatic Assay for human Vascular Endothelial Growth Factor Receptor 1 (VEGFR1) (AID 2283226). The method, boiled down: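 Kinase activity of recombinant human VEGFR1 was read by fluorescence after electrophoretic separation of product from substrate, 1 h post-dosing; initial duplicate single-point testing at 25 uM, followed by concentration-series follow-up, with DMSO as baseline.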

Test [11] has as its target human Protein Tyrosine Phosphatase Receptor Type B (PTPRB), PTPRB (gene 5787) (UniProt P23467). Description: NVS_ENZ_hPTPRB: NovaScreen (NVS) Enzymatic Assay for human Protein Tyrosine Phosphatase Receptor Type B (PTPRB) (AID 2283211). The method, boiled down: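 Recombinant human PTPRB with a fluorescent substrate, product separated by electrophoretic mobility shift; read 1 h after dosing. Primary screen in duplicate at 25 uM; actives then retested in concentration series; loss of signal versus DMSO.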

The target of test [12] is human Protein Tyrosine Phosphatase Receptor Type F (PTPRF), PTPRF (gene 5792) (UniProt P10586). Description: NVS_ENZ_hPTPRF: NovaScreen (NVS) Enzymatic Assay for human Protein Tyrosine Phosphatase Receptor Type F (PTPRF) (AID 2283213). The method, boiled down:
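Cell-free fluorescence enzyme assay with recombinant protein and substrate; product separated by electrophoretic mobility shift. Read 1 h after dosing, single 25 uM duplicate screen, then concentration-response up to 50 uM; loss of signal vs DMSO.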

Test [13] has as its target human Sirtuin 1 (SIRT1), SIRT1 (gene 23411) (UniProt Q96EB6). Description: NVS_ENZ_hSIRT1: NovaScreen (NVS) Enzymatic Assay for human Sirtuin 1 (SIRT1) (AID 2283219). The method, boiled down:
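Cell-free recombinant SIRT1 with a fluorescent substrate; substrate and product separated by electrophoretic mobility shift and read by fluorescence intensity, 1 h after dosing. Primary screen at 25 uM in duplicate; hits re-run in concentration-response up to 50 uM, relative to DMSO.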

The target in test [14] is human Sirtuin 3 (SIRT3), SIRT3 (gene 23410) (UniProt Q9NTG7). Description: NVS_ENZ_hSIRT3: NovaScreen (NVS) Enzymatic Assay for human Sirtuin 3 (SIRT3) (AID 2283222). The method, boiled down:
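Cell-free enzyme assay with recombinant protein and fluorescent substrate, product separated by electrophoretic mobility shift; read 1 hour after dosing. Screened in duplicate at 25 uM, then singleton concentration-response up to 50 uM; loss of signal versus DMSO.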

For test [15], the target named is human Protein Tyrosine Phosphatase Non-receptor Type 6 (PTPN6), PTPN6 (gene 5777) (UniProt P29350). Description: NVS_ENZ_hPTPN6: NovaScreen (NVS) Enzymatic Assay for human Protein Tyrosine Phosphatase Non-receptor Type 6 (PTPN6) (AID 2283210). The method, boiled down:
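Recombinant human PTPN6 from SF9 cells, enzyme activity followed by fluorescence after mobility-shift separation of substrate and product at 1.33 h. Chemicals first tested at a single 25 uM in duplicate, then confirmed across concentration series; loss of signal relative to DMSO.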

Test [16] concerns the target human Protein Phosphatase, Mg2+/Mn2+ Dependent 1A (PPM1A), PPM1A (gene 5494) (UniProt P35813). Description: NVS_ENZ_hPPM1A: NovaScreen (NVS) Enzymatic Assay for human Protein Phosphatase, Mg2+/Mn2+ Dependent 1A (PPM1A) (AID 2283198). The method, boiled down: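 Primary screen in duplicate at 25 uM, with actives then titrated to a maximum of 50 uM. Recombinant PPM1A dephosphorylation of fluorescent substrate measured at 1 h, with substrate and product separated by mobility shift; inhibition fitted against DMSO.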

Test [17] concerns the target human Protein Tyrosine Phosphatase Non-receptor Type 4 (PTPN4), PTPN4 (gene 5775) (UniProt P29074). Description: NVS_ENZ_hPTPN4: NovaScreen (NVS) Enzymatic Assay for human Protein Tyrosine Phosphatase Non-receptor Type 4 (PTPN4) (AID 2283208). The method, boiled down: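 Screened in duplicate at 25 uM, with hits then titrated to a top concentration of 50 uM. Recombinant Sf9-derived PTPN4 turnover was read by fluorescence with electrophoretic separation, 1.33 h after compound addition. DMSO served as baseline.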

Test [18] deals with human SRC Proto-Oncogene, Non-receptor Tyrosine Kinase (SRC), SRC (gene 6714) (UniProt P12931). Description: NVS_ENZ_hSRC: NovaScreen (NVS) Enzymatic Assay for human SRC Proto-Oncogene, Non-receptor Tyrosine Kinase (SRC) (AID 2283223). The method, boiled down: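 Compounds passing 30% inhibition at 25 uM (duplicate) were titrated to a top concentration of 50 uM. Enzyme activity read by fluorescence with mobility-shift substrate/product separation after 1 h; DMSO baseline.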

For test [19], the target named is Serine/threonine-protein phosphatase PP1-alpha catalytic subunit (Homo sapiens) (UniProt P62136). Description: NVS_ENZ_hPPP1CA: NovaScreen (NVS) Enzymatic Assay for human Protein Phosphatase 1 Aatalytic subunit Alpha (PPP1CA) (AID 2283200). The method, boiled down: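 Chemicals were first screened in duplicate at 25 uM, and those passing threshold (e.g. 30% inhibition) were run as concentration series to 50 uM. Cell-free recombinant protein, 1.33 h read, fluorescent substrate/product mobility-shift detection, normalised to DMSO.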
Sequence of Serine/threonine-protein phosphatase PP1-alpha catalytic subunit (Homo sapiens) (P62136 whole entry, looked up): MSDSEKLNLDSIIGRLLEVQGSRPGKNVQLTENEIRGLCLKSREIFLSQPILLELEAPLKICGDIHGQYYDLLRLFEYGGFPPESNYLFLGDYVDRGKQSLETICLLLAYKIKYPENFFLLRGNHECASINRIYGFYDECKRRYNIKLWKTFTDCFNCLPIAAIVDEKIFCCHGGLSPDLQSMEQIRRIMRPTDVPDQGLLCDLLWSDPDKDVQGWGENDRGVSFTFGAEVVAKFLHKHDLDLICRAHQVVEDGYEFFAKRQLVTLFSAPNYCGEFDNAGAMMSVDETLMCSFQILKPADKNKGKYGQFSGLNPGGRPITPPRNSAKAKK

Sequence of Tyrosine-protein phosphatase non-receptor type 12 (Homo sapiens) (Q05209 whole entry, looked up): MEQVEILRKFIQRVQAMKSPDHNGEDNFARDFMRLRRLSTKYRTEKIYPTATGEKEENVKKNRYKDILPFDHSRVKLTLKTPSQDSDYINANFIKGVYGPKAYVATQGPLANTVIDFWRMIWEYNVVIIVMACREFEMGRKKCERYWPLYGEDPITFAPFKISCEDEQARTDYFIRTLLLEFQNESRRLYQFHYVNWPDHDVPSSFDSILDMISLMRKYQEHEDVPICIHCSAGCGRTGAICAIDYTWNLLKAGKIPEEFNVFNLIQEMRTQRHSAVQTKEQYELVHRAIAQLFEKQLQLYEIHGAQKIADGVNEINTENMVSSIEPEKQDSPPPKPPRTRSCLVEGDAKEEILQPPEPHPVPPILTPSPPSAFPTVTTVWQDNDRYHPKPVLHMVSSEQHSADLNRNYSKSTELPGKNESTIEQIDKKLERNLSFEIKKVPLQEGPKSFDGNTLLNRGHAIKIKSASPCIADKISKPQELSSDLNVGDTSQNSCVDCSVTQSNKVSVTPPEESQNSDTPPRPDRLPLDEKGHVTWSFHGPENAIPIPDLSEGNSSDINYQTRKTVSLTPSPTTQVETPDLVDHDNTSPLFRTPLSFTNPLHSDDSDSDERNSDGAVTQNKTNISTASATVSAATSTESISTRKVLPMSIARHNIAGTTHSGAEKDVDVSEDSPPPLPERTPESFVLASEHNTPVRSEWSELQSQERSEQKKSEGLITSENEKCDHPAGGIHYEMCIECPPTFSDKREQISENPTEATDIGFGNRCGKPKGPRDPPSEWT
Sequence of human Protein Tyrosine Phosphatase Non-receptor Type 9 (PTPN9), PTPN9 (gene 5780) (P43378 whole entry, looked up): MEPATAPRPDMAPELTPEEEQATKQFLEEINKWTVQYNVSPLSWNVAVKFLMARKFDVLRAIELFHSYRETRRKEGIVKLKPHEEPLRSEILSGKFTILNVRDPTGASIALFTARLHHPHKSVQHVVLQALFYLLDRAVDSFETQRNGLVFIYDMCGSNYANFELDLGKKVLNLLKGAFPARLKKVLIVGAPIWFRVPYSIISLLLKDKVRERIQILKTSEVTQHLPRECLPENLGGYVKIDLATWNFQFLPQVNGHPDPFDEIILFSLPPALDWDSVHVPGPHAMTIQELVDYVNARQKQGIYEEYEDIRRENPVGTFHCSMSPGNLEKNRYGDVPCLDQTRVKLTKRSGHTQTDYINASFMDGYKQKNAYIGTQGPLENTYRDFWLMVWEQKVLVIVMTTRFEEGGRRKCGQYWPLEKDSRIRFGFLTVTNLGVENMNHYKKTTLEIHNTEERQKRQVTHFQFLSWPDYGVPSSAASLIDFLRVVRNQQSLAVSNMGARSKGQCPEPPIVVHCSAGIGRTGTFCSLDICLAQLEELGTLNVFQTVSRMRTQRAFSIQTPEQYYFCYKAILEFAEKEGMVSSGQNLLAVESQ
Sequence of human Sirtuin 2 (SIRT2), SIRT2 (gene 22933) (Q8IXJ6 whole entry, looked up): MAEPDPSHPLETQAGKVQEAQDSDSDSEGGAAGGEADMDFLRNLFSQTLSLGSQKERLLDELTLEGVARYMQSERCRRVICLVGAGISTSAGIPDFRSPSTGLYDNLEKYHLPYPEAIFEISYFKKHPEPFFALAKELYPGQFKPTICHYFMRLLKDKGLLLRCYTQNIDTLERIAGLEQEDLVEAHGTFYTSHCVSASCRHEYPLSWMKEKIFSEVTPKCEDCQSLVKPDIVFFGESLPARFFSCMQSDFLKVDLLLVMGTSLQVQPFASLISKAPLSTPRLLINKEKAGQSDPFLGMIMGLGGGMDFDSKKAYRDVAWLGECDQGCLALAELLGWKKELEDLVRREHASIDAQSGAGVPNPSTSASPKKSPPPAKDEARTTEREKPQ
Sequence of Tyrosine-protein phosphatase non-receptor type 11 (Homo sapiens) (Q06124 whole entry, looked up): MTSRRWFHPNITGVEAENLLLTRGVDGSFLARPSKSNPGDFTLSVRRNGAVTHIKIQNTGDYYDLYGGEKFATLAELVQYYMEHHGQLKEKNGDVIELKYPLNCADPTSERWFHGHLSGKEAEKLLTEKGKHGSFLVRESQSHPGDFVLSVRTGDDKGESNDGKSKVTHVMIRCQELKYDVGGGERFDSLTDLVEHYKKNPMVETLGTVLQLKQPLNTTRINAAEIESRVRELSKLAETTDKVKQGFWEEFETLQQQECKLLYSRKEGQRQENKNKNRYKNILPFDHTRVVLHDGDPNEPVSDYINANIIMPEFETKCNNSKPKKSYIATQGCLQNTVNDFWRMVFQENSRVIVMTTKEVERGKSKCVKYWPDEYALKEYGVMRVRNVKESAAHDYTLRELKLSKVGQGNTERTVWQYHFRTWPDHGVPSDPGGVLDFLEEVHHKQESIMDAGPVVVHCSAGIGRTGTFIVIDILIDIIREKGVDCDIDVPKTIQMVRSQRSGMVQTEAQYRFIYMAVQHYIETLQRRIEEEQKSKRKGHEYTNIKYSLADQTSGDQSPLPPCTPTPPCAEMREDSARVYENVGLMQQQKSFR
Sequence of human Sirtuin 3 (SIRT3), SIRT3 (gene 23410) (Q9NTG7 whole entry, looked up): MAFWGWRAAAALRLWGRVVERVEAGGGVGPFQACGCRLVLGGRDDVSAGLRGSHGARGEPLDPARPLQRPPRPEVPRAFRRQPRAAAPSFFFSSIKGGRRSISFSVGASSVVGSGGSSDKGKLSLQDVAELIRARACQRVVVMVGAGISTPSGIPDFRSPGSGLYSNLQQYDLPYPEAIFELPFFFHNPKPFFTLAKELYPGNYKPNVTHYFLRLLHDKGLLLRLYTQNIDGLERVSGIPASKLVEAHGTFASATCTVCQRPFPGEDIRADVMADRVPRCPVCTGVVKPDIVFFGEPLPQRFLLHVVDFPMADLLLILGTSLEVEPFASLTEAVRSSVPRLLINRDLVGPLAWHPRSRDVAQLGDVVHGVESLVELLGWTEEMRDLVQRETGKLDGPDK
Sequence of human Protein Tyrosine Phosphatase Receptor Type M (PTPRM), PTPRM (gene 5797) (P28827 whole entry, looked up): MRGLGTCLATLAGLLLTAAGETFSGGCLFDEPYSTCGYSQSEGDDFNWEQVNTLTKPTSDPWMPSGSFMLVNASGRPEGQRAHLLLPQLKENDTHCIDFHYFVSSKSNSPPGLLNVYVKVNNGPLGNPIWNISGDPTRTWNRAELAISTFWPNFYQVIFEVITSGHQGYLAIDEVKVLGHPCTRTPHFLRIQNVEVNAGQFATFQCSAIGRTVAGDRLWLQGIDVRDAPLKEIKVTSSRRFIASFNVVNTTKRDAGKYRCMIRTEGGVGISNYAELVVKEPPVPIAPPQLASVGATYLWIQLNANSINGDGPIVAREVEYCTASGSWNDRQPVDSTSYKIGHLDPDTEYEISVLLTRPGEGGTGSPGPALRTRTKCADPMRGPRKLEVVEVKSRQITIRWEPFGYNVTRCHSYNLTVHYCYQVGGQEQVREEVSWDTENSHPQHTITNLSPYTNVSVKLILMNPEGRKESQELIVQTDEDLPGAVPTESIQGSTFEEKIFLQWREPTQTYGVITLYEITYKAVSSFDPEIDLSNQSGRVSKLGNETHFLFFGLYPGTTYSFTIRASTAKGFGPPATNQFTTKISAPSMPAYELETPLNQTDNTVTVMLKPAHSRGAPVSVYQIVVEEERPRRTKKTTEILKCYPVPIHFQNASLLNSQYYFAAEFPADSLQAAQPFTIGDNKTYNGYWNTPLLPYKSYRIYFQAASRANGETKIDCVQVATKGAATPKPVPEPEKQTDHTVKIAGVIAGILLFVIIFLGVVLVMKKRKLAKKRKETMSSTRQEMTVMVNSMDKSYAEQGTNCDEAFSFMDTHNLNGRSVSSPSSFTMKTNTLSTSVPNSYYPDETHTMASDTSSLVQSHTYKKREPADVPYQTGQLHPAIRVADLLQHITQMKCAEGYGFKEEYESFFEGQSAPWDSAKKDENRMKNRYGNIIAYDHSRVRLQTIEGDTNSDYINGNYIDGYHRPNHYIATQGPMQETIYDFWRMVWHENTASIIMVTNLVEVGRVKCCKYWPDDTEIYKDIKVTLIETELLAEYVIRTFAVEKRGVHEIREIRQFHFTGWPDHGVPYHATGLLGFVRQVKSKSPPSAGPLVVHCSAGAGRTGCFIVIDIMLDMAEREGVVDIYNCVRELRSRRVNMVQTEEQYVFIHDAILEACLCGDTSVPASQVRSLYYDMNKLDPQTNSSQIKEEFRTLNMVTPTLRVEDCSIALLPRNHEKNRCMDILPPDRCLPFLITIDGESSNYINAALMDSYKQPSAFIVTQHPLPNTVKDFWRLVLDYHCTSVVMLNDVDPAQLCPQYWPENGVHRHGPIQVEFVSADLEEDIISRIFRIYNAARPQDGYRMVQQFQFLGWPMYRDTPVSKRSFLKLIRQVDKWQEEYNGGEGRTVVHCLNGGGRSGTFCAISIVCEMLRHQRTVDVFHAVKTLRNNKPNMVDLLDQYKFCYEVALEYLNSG
Sequence of human Protein Phosphatase, Mg2+/Mn2+ Dependent 1A (PPM1A), PPM1A (gene 5494) (P35813 whole entry, looked up): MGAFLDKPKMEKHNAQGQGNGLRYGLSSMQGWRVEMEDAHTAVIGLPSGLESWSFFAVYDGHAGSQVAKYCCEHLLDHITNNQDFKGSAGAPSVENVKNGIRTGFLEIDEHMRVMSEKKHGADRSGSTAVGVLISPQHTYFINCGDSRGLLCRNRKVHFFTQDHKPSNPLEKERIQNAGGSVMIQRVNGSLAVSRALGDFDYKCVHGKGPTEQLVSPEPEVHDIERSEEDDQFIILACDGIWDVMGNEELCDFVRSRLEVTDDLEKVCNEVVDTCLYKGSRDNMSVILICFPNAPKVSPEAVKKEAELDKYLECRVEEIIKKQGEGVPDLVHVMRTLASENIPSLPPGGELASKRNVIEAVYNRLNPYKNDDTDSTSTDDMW

On to `Cc1nc(-c2ccccn2)ncc1C(=O)Nn1cc(C)c2cc(F)ccc21`, for which the molecule was called inactive in [1], in test [2], in test [3], in test [5], in test [6] and in test [7]. In addition, the outcome in test [8], in test [9] and in test [10] was inactive. For the same molecule, in test [4], the AC50 was 33.8 µM (active).
As to `c1ccc2cc3ccccc3cc2c1`, the outcome in test [4] was inactive.
On to `Cc1ncc([C@@H](CCCCCCc2ccc3c(n2)NCCC3)CC(=O)O)cn1`, for which the result in test [2], in test [3], in test [5], in test [6], in test [12] and in [7] was inactive. The molecule was classed as inactive in [8], in test [13] and in test [14]. The AC50 in test [11] is 18.6 µM (active).
Consider `OCCOCCOCCO`, for which the molecule was called inactive in test [2], in [3] and in [15].
As to `C[C@@H](Oc1ccc(CNC(=O)c2cccnc2Oc2ccc3c(c2)OCO3)c(F)c1)C(=O)O`, the molecule was classed as inactive in [16].
With `CCCCCCCC/C=C\CCCCCCCC(=O)OC[C@@H](O)[C@H]1OC[C@H](O)[C@H]1O`, the call in test [2], in test [3], in test [17], in [11], in [12] and in [8] was inactive. The outcome in [13], in [18] and in test [10] was inactive.
For the molecule `CC[C@H](C)C(=O)O[C@H]1C[C@H](O)C=C2C=C[C@H](C)[C@H](CC[C@@H](O)C[C@@H](O)CC(=O)O)[C@H]21`, in test [3], the result was inactive.
As to `CCCCCCCCN(C)C`, the molecule was called inactive in [16] and in test [19].
Turning to `C[C@]12C=CC(=O)C=C1CC[C@H]1[C@@H]3C[C@@H](O)[C@](O)(C(=O)CO)[C@@]3(C)C[C@H](O)[C@@]12F`, the molecule was classed as inactive in [19] and in test [15].
Regarding `c1ccc(C(O[C@@H]2CCCN(CCc3ccc4c(c3)OCO4)C2)c2ccccc2)cc1`, in test [19], the result was inactive.
Regarding `OC[C@H]1O[C@@H]2O[C@H]3[C@H](O)[C@@H](O)[C@@H](O[C@H]4[C@H](O)[C@@H](O)[C@@H](O[C@H]5[C@H](O)[C@@H](O)[C@@H](O[C@H]6[C@H](O)[C@@H](O)[C@@H](O[C@H]7[C@H](O)[C@@H](O)[C@@H](O[C@H]1[C@H](O)[C@H]2O)O[C@@H]7CO)O[C@@H]6CO)O[C@@H]5CO)O[C@@H]4CO)O[C@@H]3CO`, the outcome in [6] was inactive.
On to `COCc1nnc(-c2ccc[n+]([O-])c2)n1-c1c(Cl)c(Cl)cc2[nH]c(=O)c(=O)[nH]c12`, for which the call in test [8] was inactive.
For the molecule `CC(C)c1nnc2ccc(-c3ocnc3-c3cc(F)ccc3F)cn12`, the call in test [14] was inactive.
On to `Cn1cc[nH]c1=S`, for which, in test [14], the call was inactive.
Take `Cn1c(=O)c2[nH]cnc2n(C)c1=O`: in test [18], the molecule was called inactive.
Regarding `CCN(CC)C(=S)SSC(=S)N(CC)CC`, in test [9], the result was inactive.

The term AC50 denotes the midpoint of the concentration-response curve, whichever way the signal moves.
